Compound activity as filed in PubChem BioAssay.
Most compounds without a hit are left out; they make up all but 6.7% or so of the library.
BoNT-A LC inh2 – BoNT/A light chain protease inhibitors, primary screen, biochemical, flow cytometry, MLPCN library; inhibition, % at 10 µM; multiplex microsphere protease substrate cleavage; 0.17% of 360,000 active; AID 588499, 2011
GDH-TPI counter-1 – GDH-TPI coupling enzyme inhibitors, primary screen, artefact control for M. tuberculosis FBA inhibitor project, biochemical, absorbance, full deck | GDH-TPI coupled enzyme counterscreen, NADH absorbance | inhibition, % at 4.8 µM | 1.2% of 360,000 active; in the data active = inhibition above about 30%
FBA Mtb inh – Mtb FBA enzyme inhibitors, primary screen, biochemical, fluorescence, strain H37Rv. purified M. tuberculosis FBA, fluorescence read-out. inhibition, % at 1 µM. AID 588726, 2011. 2.3% of 360,000 active. Fructose-bisphosphate aldolase (Mycobacterium tuberculosis (strain ATCC 25618 / H37Rv)), …; in the data active = inhibition above about 27%
Target sequence (P9WQA3 whole entry, looked up): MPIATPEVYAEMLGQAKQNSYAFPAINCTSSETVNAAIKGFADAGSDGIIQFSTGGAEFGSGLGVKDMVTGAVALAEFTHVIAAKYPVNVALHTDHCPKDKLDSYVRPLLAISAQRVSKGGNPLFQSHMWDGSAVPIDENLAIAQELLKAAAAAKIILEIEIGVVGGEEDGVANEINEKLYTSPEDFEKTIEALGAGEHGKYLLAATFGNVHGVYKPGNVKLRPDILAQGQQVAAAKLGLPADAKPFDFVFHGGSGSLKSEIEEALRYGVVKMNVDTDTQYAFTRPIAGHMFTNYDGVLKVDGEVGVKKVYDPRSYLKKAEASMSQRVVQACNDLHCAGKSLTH
BoNT F protease – BoNT/F light chain protease inhibitors, primary screen, biochemical, flow cytometry, MLPCN library; AID 588497, 2011; inhibition, % at 10 µM; Multiplex microsphere protease cleavage assay; 0.22% of 360,000 active; in the data active = inhibition above about 35%, passing the limit was not always enough; inconclusive = no clear call, values can overlap the other calls
Anthrax LF inh2 – Bacillus anthracis LF protease inhibitors, primary screen, biochemical, multiplex microsphere, MLPCN library; multiplex microsphere protease cleavage assay; inhibition, % at 10 µM; AID 588501, 2011; 0.12% of 360,000 active
Bead autofluor – compound fluorescence in toxin protease inhibitor counterscreen. compound autofluorescence counterscreen, microsphere flow cytometry; active compounds read high. fluorescence intensity (no concentration beside the values). 3.1% of 360,000 active; in the data active = fluorescence intensity above about 16000; inconclusive = no clear call, values can overlap the other calls
Mtb FBA inh conf – M. tuberculosis aldolase blockers, biochemical, fluorescence, strain H37Rv, confirmation; purified M. tuberculosis FBA, fluorescence read-out; 78% of 5,600 active; inhibition, % at 1 µM; AID 651616, 2012; shares compounds with FBA Mtb inh; in the data active = inhibition above about 27%
GDH-TPI counter-2 – GDH-TPI coupling enzyme inhibitors, artefact control for M. tuberculosis FBA inhibitor project, biochemical, fluorescence, high throughput. shares compounds with FBA Mtb inh. GDH-TPI coupled enzyme counterscreen. inhibition, % at 1 µM. 81% of 5,600 active. AID 652141, 2013; in the data active = inhibition above about 10%
GDH-TPI DR – GDH-TPI coupling enzyme inhibitors, dose response, artefact control for M. tuberculosis FBA inhibitor project, biochemical, fluorescence, IC50; shares compounds with FBA Mtb inh; GDH-TPI coupled enzyme assay, artifact counterscreen; IC50, µM; 79% of 170 active; call rule not given here
Numbers stand for hits; i = inactive; ? = inconclusive; nt = not tested or not shown; + = active, no number. Rule as the data show it, unless noted: active = inhibition above about 30%; inconclusive = no clear call, values can overlap the other calls; inactive = below that.

SMILES	BoNT-A LC inh2	GDH-TPI counter-1	FBA Mtb inh	BoNT F protease	Anthrax LF inh2	Bead autofluor	Mtb FBA inh conf	GDH-TPI counter-2	others
Cc1cc(C)c2oc(-c3cccc(N)c3)nc2c1	i	i	52	i	i	i	i	i	GDH-TPI DR=0.88
CC1OC2(C)OC(=N)C1(C#N)C(C#N)(C#N)C2c1ccccc1 (stereo unspecified)	i	i	53.5	i	i	i	62.5	49.6
O=C(NCc1cccnc1)c1cnn2ccccc12	i	i	30	i	i	i	193	140
COc1ccc(Nc2nc(N)nc(CN3CCC(C)CC3)n2)cc1	i	i	i	i	i	i	nt	nt
Cn1c(=O)c2cc(NC(=S)NC3CC3)ccc2n1C/C=C/c1ccccc1	i	i	34.5	i	i	i	69.7	54.1
COc1ccc(N2CCN(C(=O)Nc3ccccc3C)CC2)cc1	i	i	i	i	i	i	nt	nt
Fc1cccc(NC(=S)NNc2c3ccccc3nc3ccccc23)c1	i	i	50	i	i	i	187	132
COC(=O)C1=C(C)N=C2SCCC(=O)N2C1c1cccs1 (stereo unspecified)	i	i	i	i	i	i	nt	nt
CC1(C)Oc2ccc3ccc(=O)oc3c2CC1O (stereo unspecified)	i	i	77.6	i	i	i	80.5	69.0
CCOCCCNC(=O)c1ccc2c(=O)n(CCCOCC)c(=S)[nH]c2c1	i	i	i	i	i	i	nt	nt
CCn1c(=O)c2cc(C(=O)NCCN3CCOCC3)sc2c2ccccc21	i	i	75	i	i	i	198	162
CCc1ccc(-c2cc(C(=O)NCc3ccccn3)c3ccccc3n2)cc1	i	i	29	i	i	i	88	65
O=C(Nc1ccccc1F)C1CCCN(S(=O)(=O)c2ccc(-n3cnnn3)cc2)C1 (stereo unspecified)	i	i	85.3	i	i	i	118.7	86.8
O=C(c1cn(CC2CCCCC2)nn1)N1CCN(c2ccc(F)cc2)CC1	i	i	i	i	i	i	nt	nt
COc1cccc(NC(=O)N(Cc2ccco2)C(C)c2cccs2)c1 (stereo unspecified)	i	i	i	i	i	i	nt	nt
COCCNC(=O)c1cnn2c(C(F)F)cc(-c3ccc(C)cc3)nc12	i	i	i	i	i	i	nt	nt
Nc1nc2ccc(S(=O)(=O)c3ccc4nc(N)sc4c3)cc2s1	i	i	28.5	i	i	i	72.2	49.0
CC(C)Cn1c(-c2csc3ccccc23)n[nH]c1=S	i	i	i	i	i	i	nt	nt
O=C(CN1C(=O)NC2(CCCCCCC2)C1=O)N1CCN(C(=O)c2ccco2)CC1	i	i	42	i	i	i	+	161
COc1cc(NS(=O)(=O)c2ccc(NC(=O)c3cccs3)cc2)nc(OC)n1	i	i	74.7	i	i	i	i	i
COc1ccc2ccc(=O)oc2c1CC(=O)C(C)C	i	i	39	i	i	i	i	18
O=C(CN(C(=O)c1csnn1)c1ccccc1F)NCc1ccccc1	i	i	i	i	i	i	nt	nt
O=C(NCc1ccco1)C1CCN(S(=O)(=O)c2cccc([N+](=O)[O-])c2)CC1	i	i	i	i	i	i	nt	nt
O=C(Nc1ccc2c(c1)OCO2)C1Cc2c(-c3ccncc3)ccnc2O1 (stereo unspecified)	i	i	i	i	i	i	nt	nt
CCC(=O)Nc1sc2c(c1C(N)=O)CCN(Cc1ccccc1)C2	i	i	i	i	i	i	nt	nt
SMILES	BoNT-A LC inh2	GDH-TPI counter-1	FBA Mtb inh	BoNT F protease	Anthrax LF inh2	Bead autofluor	Mtb FBA inh conf	GDH-TPI counter-2	others
COc1ccc(CNc2nc3ccccc3n2CCN2CCCCC2)c(OC)c1	i	i	i	i	i	i	nt	nt
Cc1ccc(OCCNC(=O)c2cccc(Oc3ccc(C(F)(F)F)cc3[N+](=O)[O-])c2)cc1	i	i	i	i	i	i	nt	nt
Cc1cccc(-c2nc3ccccc3c(=O)n2-n2cccc2)c1	i	i	i	i	i	i	nt	nt
Cc1ccccc1-c1coc2cc(O)ccc2c1=O	i	i	48	i	i	i	97	81
Cc1ccc2nc3[nH]c(=O)[nH]c(=O)c3c(N)c2c1	i	i	105	i	i	i	i	i
COc1ccc(-c2nnc(-c3cccnc3)o2)cc1	i	i	82.9	i	i	i	154.2	126.3
CCOc1ccc(-c2cc(C(=O)N3CCCC3)c3ccccc3n2)cc1	i	i	91	i	i	i	152	131
COc1ccc(C(=O)N/N=C/c2ccc(N(C)c3ccccc3)cc2)cc1	nt	i	41	nt	nt	nt	109	99
Cc1nn(-c2ccc(F)cc2)c2sc(C(=O)OC3CCOC3=O)cc12 (stereo unspecified)	i	i	86.0	i	i	i	74.2	59.0
Cc1ccc2oc(=O)cc(CN3CC(C)OC(C)C3)c2c1 (stereo unspecified)	i	i	i	i	i	i	nt	nt
Cc1cccc(NC(=O)CSCC(=O)NCc2cccc(C(F)(F)F)c2)c1	i	i	i	i	i	i	nt	nt
COc1ccc(NC(=O)CN2CCN(CC(=O)Nc3ccc(F)cc3)CC2)cc1Cl	i	i	i	i	i	i	nt	nt
CCCCN(CCCC)Cc1cc(=O)oc2cc(OC)ccc12	i	nt	45	i	i	i	+	+
COc1cc2c(C#N)c(N3CCN(C)CC3)nc(N)c2c(N)n1	i	i	80.9	i	i	i	+	+
NC(=O)/C(=C/c1ccc2c(c1)OCO2)NC(=O)c1ccco1	i	i	i	i	i	i	nt	nt
Cc1cccc(NC(=S)Nc2cccc3ccccc23)c1	i	i	47	i	i	i	143	112
Cc1ccc(/C=N/NC(=O)c2nnn(-c3nonc3N)c2CSc2ccccc2)cc1	i	i	i	i	i	i	nt	nt
Cc1nnc2sc(-c3ccc(-c4ccc(Cl)c(C(F)(F)F)c4)o3)nn12	i	i	76.2	i	i	i	129.6	115.0
CN1CCN(Cc2cc(=O)oc3cc4c(cc23)CCC4)CC1	i	i	i	i	i	i	nt	nt
COc1cc(OC)cc(C(=O)N[C@H](C(=O)OCC(=O)c2ccc3c(c2)NC(=O)CO3)C(C)C)c1	i	i	i	i	i	i	nt	nt
CC1CCC/C(=C\Nc2ccc(O)cc2)C1=O (stereo unspecified)	i	i	i	i	i	i	nt	nt
